An excerpt weighted towards active compounds, which were near 9.4% of everything screened.
NPC1 promoter act = activators of NPC1 promoter; Huh7 NPC1 promoter luciferase reporter, 24 h; Potency, µM (highest dose often 9.22 µM), for inactives: at the highest dose activation, usual class: activators; 2.4% of 320,000 active; also: % of control where 0% means no effect; nearly all actives have a fitted effect of over 60% in size
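Stably transfected Huh7 (NPC1 promoter→luciferase), 1500 cells/well in Opti-MEM + 10% FBS, 2 h settle, then compound 24 h at 37 °C. Luminescence after 10 min with Amplite reagent.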
Rab9 promoter act = activators of Rab9 promoter | Potency, µM (highest dose often 9.22 µM), inactives show top-dose activation, negative = inhibition, most hits filed as activators | 2.8% of 320,000 active | Huh7 Rab9 promoter-luciferase reporter, luminescence, 24 h; also: % of control where 0% means no effect; nearly all actives have a fitted effect of over 60% in size
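Cells were plated at 1500 per well in reduced-serum medium with 10% FBS and left 2 h. Compound in DMSO was then added for 24 h at 37 °C. Reporter signal was read by luminescence after 10 min with luciferase detection reagent.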
FLuc counter = inhibits or activates purified firefly luciferase, miR-21 counter-screen; P08659; purified FLuc, Km substrates, luminescence inhibition; Potency, µM (titrated, usually from 57.5 µM), inactives show at the highest dose activity change, negative = inhibition, most hits filed as inhibitors; 6.9% of 360,000 active;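 also: plate controls were vehicle for no effect and reference inhibitor for full effect; nearly all actives have a fitted effect of over 55% in size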
Target sequence (P08659 whole entry, looked up): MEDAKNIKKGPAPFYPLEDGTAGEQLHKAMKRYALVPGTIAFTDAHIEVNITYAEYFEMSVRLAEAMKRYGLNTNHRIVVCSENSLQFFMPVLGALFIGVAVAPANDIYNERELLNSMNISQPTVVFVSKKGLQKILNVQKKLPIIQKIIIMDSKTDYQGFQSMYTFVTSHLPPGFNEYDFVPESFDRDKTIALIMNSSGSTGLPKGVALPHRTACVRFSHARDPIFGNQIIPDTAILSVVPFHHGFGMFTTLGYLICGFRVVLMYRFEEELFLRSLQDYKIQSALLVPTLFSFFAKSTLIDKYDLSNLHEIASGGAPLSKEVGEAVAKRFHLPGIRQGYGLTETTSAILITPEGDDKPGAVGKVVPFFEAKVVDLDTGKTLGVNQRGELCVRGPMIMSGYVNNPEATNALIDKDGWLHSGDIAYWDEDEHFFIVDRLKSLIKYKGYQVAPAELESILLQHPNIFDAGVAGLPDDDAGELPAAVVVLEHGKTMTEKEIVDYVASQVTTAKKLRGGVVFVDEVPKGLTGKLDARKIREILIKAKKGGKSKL
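Biochemical qHTS of compounds, final roughly 60 µM downward over six points, against 10 nM purified firefly luciferase using Km concentrations of substrates (10 uM D-luciferin, 10 uM ATP) in Tris acetate pH 7.5 buffer; luminescence output.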
ELG1 repair inh = ELG1-dependent DNA repair inhibition. HEK293T ELG1-luciferase reporter, luminescence, 16 h; DNA damage induced by 5-fluorouridine. Potency, µM (series often up to 46.1 µM), inactives show at the highest dose activity change, negative = inhibition, usual class: inhibitors. 2.3% of 330,000 active. AID 504467; also: % is scaled to controls: 0 for no effect and ±100 for the full control effect; nearly all actives have a fitted effect of over 55% in size
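DMSO vehicle served as the neutral condition. Each well held 2,000 cells given 5-fluorouridine plus compound; after 16 hr at 37 °C/5% CO2, ONE-Glo was added and luciferase measured 30 min later.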
SMN2 splice enh = increases expression of the SMN2 splice variant | HEK293 SMN2-luciferase splicing reporter, luminescence, 30-36 h | Potency, µM (series often up to 46.1 µM), inactives show at the highest dose activity change, positive = activation, hits mostly activators | 2.8% of 210,000 active | AID 1458; also: % of control where 0% means no effect; nearly all actives have a fitted effect of over 55% in size
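HEK293 cells carry an SMN2 minigene-luciferase reporter in which exon 7 inclusion puts luciferase in frame. Cells were seeded at 2000 cells/well, attached for 10-12 hours, then exposed to compounds for 30-36 hours at 37C before ONE-Glo luminescence.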
ELG1 genotox = inducers of genotoxicity in HEK293T ELG1-luciferase cells | HEK293T ELG1-luciferase reporter, luminescence, 16 h | Potency, µM (doses to about 46 µM), for the others: at the top dose activity change, positive = activation, actives largely listed as activators | 1.3% of 330,000 active | AID 504466; also: % of control where 0% means no effect; nearly all actives have a fitted effect of over 60% in size
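Quantitative HTS format in 1536-well plates. HEK293T ELG1-luciferase reporter cells receive test compound and are incubated 16 hr at 37 °C, 5% CO2; ONE-Glo added, 30 min room temperature, then luminescence read.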
* hit, by the source's call; [ ] = dose if it differs, or a comment. Calls follow the shape of the dose curve; as a rule, active = well fitted curve in the direction sought with a large enough effect; inconclusive = small, poorly fitted or top-dose-only effect, or another doubt; inactive = no such curve, though single readings can be large; an effect the other way counts as inactive or inconclusive. Potency is read from the fitted curve at half-maximal effect.

`O=C(Nc1nc2ccccc2s1)Nc1ccc(F)cc1F` gave NPC1 promoter act 1µM*, Rab9 promoter act 1.3µM*, FLuc counter 0.85µM*, ELG1 repair inh inconclusive and ELG1 genotox 4.1µM*.
CCCOc1cccc(C(=O)N(Cc2sccc2C)C2CCS(=O)(=O)C2)c1 (configuration not stated) was read as FLuc counter -1% and SMN2 splice enh -15%.
Screening Cc1ccc2c(c1)-n1c(nc3ccccc3c1=O)C(Cc1ccccc1)NC2=O (configuration not stated) returned ELG1 repair inh 3% and ELG1 genotox 1%.
For O=C(Nc1ccccc1)N1CCN(c2ccc(C(F)(F)F)cn2)CC1 the results were NPC1 promoter act -2%, Rab9 promoter act -7%, FLuc counter -1%, ELG1 repair inh 21µM*, SMN2 splice enh -48% and ELG1 genotox -10%.
`CCCCOC(=O)Nc1nc2ccccc2s1` gave NPC1 promoter act 2.8µM*, Rab9 promoter act 4µM*, FLuc counter 1.1µM*, ELG1 repair inh inconclusive, SMN2 splice enh 25µM* and ELG1 genotox inconclusive.
Screening Cc1cc(Cl)ccc1OCCCC(=O)N1CCOCC1 returned NPC1 promoter act 24%, Rab9 promoter act inconclusive, FLuc counter inconclusive, ELG1 repair inh inconclusive, SMN2 splice enh -11% and ELG1 genotox inconclusive.
`COCCN(CCOC)c1nc(-c2ccc(C)cc2)nc2ccccc12` gave NPC1 promoter act 21%, Rab9 promoter act 29%, FLuc counter 13µM*, ELG1 repair inh inconclusive and ELG1 genotox -4%.
For CCN1CCOC(=O)C1CC(=O)Nc1cc(C)cc(C)c1 (configuration not stated) the results were FLuc counter -6% and SMN2 splice enh 10%.
O=C(Nc1cccnc1)c1cc(-c2ccc(F)cc2)on1 was read as NPC1 promoter act -3%, Rab9 promoter act -4%, FLuc counter 2.4µM*, ELG1 repair inh 9%, SMN2 splice enh 2% and ELG1 genotox 10%.
`CCn1cc(C(=O)NCc2ccccc2)c(=O)c2cc(S(=O)(=O)N3CCOCC3)ccc21` gave FLuc counter -4% and SMN2 splice enh 3%.
For CCOc1ccc(CNC(=O)c2ccc3c(c2)nc2n3CCOC2)cc1 the results were FLuc counter -13%.
Screening CCC(=O)Nc1ccc(-c2csc(NNC(C)=O)n2)cc1 returned NPC1 promoter act -5%, Rab9 promoter act -3%, FLuc counter -7%, ELG1 repair inh 0%, SMN2 splice enh -10% and ELG1 genotox 0%.
For CC(C)(C)c1ccc(C(=O)Nc2ccc(C(=O)NCc3cccnc3)cc2)cc1 the results were NPC1 promoter act 4%, Rab9 promoter act 15%, FLuc counter 12µM*, ELG1 repair inh 0.52µM* and ELG1 genotox -21%.
For CC1CCCCN1c1csc2ccc(F)cc2c1=O (configuration not stated) the results were FLuc counter 7.6µM*.
Screening O=C(Nc1ccc(NC(=O)c2ccco2)cc1)c1ccco1 returned NPC1 promoter act 7%, Rab9 promoter act 5%, FLuc counter 1%, ELG1 repair inh 0% and ELG1 genotox 16%.
O=C(O)c1cccc(NC(=S)NCc2ccccc2)c1 was read as NPC1 promoter act 16%, Rab9 promoter act inconclusive, FLuc counter 15µM*, ELG1 repair inh 21% and ELG1 genotox 2%.
`O=C(CSc1nc(-c2ccccc2)cc(C(F)(F)F)n1)NCc1ccco1` gave NPC1 promoter act 1%, Rab9 promoter act -4%, FLuc counter -1%, ELG1 repair inh -5%, SMN2 splice enh 22% and ELG1 genotox 1%.
Clc1ccccc1Cn1c(/C=C/c2ccco2)nc2ccccc21 was read as NPC1 promoter act -2%, Rab9 promoter act 2%, FLuc counter 11µM*, ELG1 repair inh -7%, SMN2 splice enh 0% and ELG1 genotox -1%.
